# Test results: PubChem BioAssay AID540317 (National Center for Advancing Translational Sciences (NCATS), 2011)
# The campaign covered roughly 390,000 compounds. About 2,200 (0.56%) were called active. Where a call stands in place of a potency, no number is given. Roughly 3% stayed inconclusive and do not appear here. Calls come from the whole dose curve; as a rule, active = well fitted inhibition curve with a large enough effect; inconclusive = small, poorly fitted or top-dose-only effect; inactive = no such curve, though single readings can be large or run the other way. This excerpt belongs to a sample that is enriched for actives.
# Biological target: Chromobox protein homolog 1 (Homo sapiens) (UniProt P83916)
# Experiment: HTS for Inhibitors of HP1-beta Chromodomain Interactions with Methylated Histone Tails; note: nearly all actives have a fitted effect of over 70% in size
# Settings: AlphaScreen HP1-beta / biotin-H3K9me3 peptide binding; series mostly up to 114 µM
# Excerpt: As our understanding of epigenetics expands, it is becoming clear that players in this field are potential targets for drug development. This area of epigenetic therapy has established applications for the treatment of cancer and neurological diseases. We have been involved in this field for a number of years and have performed high-throughput screens to identify the first small molecule inhibitors of protein methyltransferases. These methyltransferases target multiple substrates, and thus regulate many arms of an epigenetic pathway. The methylation of different substrates often generates docking sites for effector proteins that harbor binding domains (chromo, tudor, PHD, MBT and ANK repeats). It has been proposed that the binding sites generated for different proteins by these post-translational modifcations mediate downstream effects on chromatin. Consistent with this theory, di- and tri-methylation of histone H3K9 facilitates the binding of heterochromatin protein HP1. The HP1 protein harbors a chromodomain that is responsible for the methyl-dependent interaction between HP1 and lysine 9 of histone H3. HP1 was first described in flies as a heterochromatin associated protein that can regulate gene silencing. It harbors a chromodomain that binds H3K9me3. In addition, it harbors a chromoshadow domain that interacts with a large number of proteins that are involved in heterochromatin formation and gene repression. There are three highly related HP1 isoforms. All three variants are associated with pericentric heterochromatin and it is not clear whether they have specific or redundant functions. MPP8 is also involved in the repression of gene in euchromatic regions (unpublished data) and like HP1 its chromodomain binds H3K9me3. MPP8 harbors an ankyrin repeat region that is likely involved in binding and recruiting interacting proteins with transcriptional repressive function, much like the chromoshadow domain of HP1 does. We hypothesize that by inhibiting specific protein-protein interactions we will be able to develop compounds that block a single arm of an epigenetic pathway. The specificity attained by blocking a single protein-protein interaction will be far greater than that attained by blocking the enzyme that regulates one of many interactions. Low-affinity protein-protein interactions (Kd in the single- to double-digit micromolar range) such as those discussed here have been very difficult to assay by traditional techniques such as fluorescence polarization or fluorescence resonance energy transfer. We have developed a sensitive chemiluminescence-based assay (Quinn, et al. 2009), which serves as the starting point for this project. The following is a validation assay to identify lead compounds that can block methyl-dependent protein-protein interactions (specifically HP1-beta), which can be used as probes to analyze these methyl-driven interactions and perhaps even developed into targeted epigenetic therapies. NIH Chemical Genomics Center [NCGC] NIH Molecular Libraries Probe Centers Network [MLPCN] MLPCN Grant: DA031087 Assay Submitter (PI): Mark Bedford, University of Texas, Medical Anderson Cancer Center, TX
# To each well, 2 uL of HP1-beta protein (final 50 nM) and 1 uL biotinylated histone peptide trimethylated at Lys9 [b-H3(1-18)K9me3] (final 50 nM) was added in 1x PBS buffer, pH 7.4, containing 0.01% Tween-20 using a nanoliter dispenser. Formation of a protein-peptide complex proceeded at room temperature for 30 min. A Kalypsys pin-tool was employed to transfer 23 nL of library compound solution in DMSO to each well. Aurintricarboxylic acid (ATA) was used as an intraplate control with a 12-point titration in duplicate. Following a 30 min incubation of the protein-peptide complex with compounds at room temperature, a mixture of 40 ug/mL each streptavidin-coated donor and nickel chelate acceptor AlphaScreen beads (final 10 ug/mL) was added in a 1 uL dispense for a final volume of 4 uL. […]
# Potency is the fitted concentration of half-maximal effect.
# Sequence of Chromobox protein homolog 1 (Homo sapiens) (P83916 whole entry, looked up): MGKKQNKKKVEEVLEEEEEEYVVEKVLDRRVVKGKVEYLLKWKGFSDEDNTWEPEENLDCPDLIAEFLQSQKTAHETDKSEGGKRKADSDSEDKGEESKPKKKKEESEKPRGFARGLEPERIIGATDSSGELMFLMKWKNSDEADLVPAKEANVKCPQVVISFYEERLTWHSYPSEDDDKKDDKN
row,Structure (SMILES),Potency
1,Cc1cc2c(cc3c(SCc4cccc(Cl)c4)nnc(C)n32)o1,inactive
2,O=c1cc(-c2ccccc2)n2c(SCc3ccccc3)nnc2[nH]1,inactive
3,COc1ccc(Cl)cc1NC(=O)c1sc2nc3c(cc2c1N)CN(C)CC3,inactive
4,COC(=O)c1ccc(NC(=O)CSc2n[nH]c(-c3ccccc3)n2)cc1,inactive
5,Cc1cc(C)cc(NC(=O)c2cnc3sc(N4CCCC4)nn3c2=O)c1,inactive
6,FC(F)(F)c1cc(Nc2nc3ccccc3c3nncn23)ccc1Cl,inactive
7,CCOC(=O)C1=C(NC(=S)NC(=O)c2ccccc2)c2ccccc2CC1(C)C,inactive
8,Cc1n[nH]c(=O)n1-c1ccc(Oc2ccccc2)cc1,inactive
9,COc1ccc(N2CCN(Cc3ccc(Br)s3)CC2)cc1,17.8 µM (active)
10,Oc1ccc(Cl)cc1C1C=C(c2ccc3c(c2)OCO3)NC(c2c(F)cccc2Cl)N1 (configuration not stated),inactive
11,CCCn1c2ccccc2c2cnn(CC(=O)N(C)c3ccccc3CC)c(=O)c21,inactive
12,Cc1cc(C)c(C=NNc2nc3c([nH]2)c(=O)n(C)c(=O)n3C)c(C)c1,inactive
13,COc1cc(/C=N\Nc2nc(-c3cccs3)c(NC(C)=O)s2)ccc1O,22.4 µM (active)
14,CCOC(=O)c1[nH]c(C)c(CCC(=O)N2CCN(c3ccccc3)CC2)c1C,inactive
15,CSC1=N/C(=C\C=C\c2cccs2)C(=O)S1,28.2 µM (active)
16,CCOc1ccccc1NC(=O)CSc1ncc(S(=O)(=O)c2ccc(C(C)(C)C)cc2)c(=O)[nH]1,inactive
17,Cc1c(S(=O)(=O)NCc2ccccc2)c(=O)n(C)c(=O)n1C,inactive
18,CC(C)OC(=O)c1ccc(NCc2cc(O)ccc2O)cc1Cl,39.8 µM (active)
19,COC(=O)/C=C\C(=O)Nc1cccc([N+](=O)[O-])c1,10 µM (active)
20,COc1cc(C2c3c(oc4ccccc4c3=O)C(=O)N2c2nc(C)c(C)s2)ccc1O (configuration not stated),inactive
21,COc1ccc(Br)cc1/C=N/Nc1ccc(S(=O)(=O)Nc2ccccc2C(=O)O)cc1[N+](=O)[O-],22.4 µM (active)
22,COc1ccc(CCNC(=O)c2ccc3c(c2)sc2nc(-c4ccc(C)cc4)cn23)cc1OC,inactive
23,Cn1nnc2c(N3CCN(c4ccccc4)CC3)ncnc21,inactive
24,CCOc1ccc(Nc2nc3c(S(=O)(=O)c4cccc(Cl)c4)nnn3c3ccsc23)cc1,inactive
25,CCCC(=O)NC(=S)Nc1ccc(CN2CCOCC2)cc1,inactive
26,CCN(CC)Cc1nc2sc(C)c(C)c2c(=O)[nH]1,inactive
27,Cc1ccc(Cl)cc1NC(=O)CN1CCN(S(=O)(=O)N2CCOCC2)CC1,inactive
